# PubChem BioAssay (NCATS)
# Results filed as inconclusive are left out. Calls of active or inactive are those of the source. Unless noted, calls follow the shape of the dose curve; as a rule, active = well fitted inhibition curve with a large enough effect; inconclusive = small, poorly fitted or top-dose-only effect; inactive = flat fitted curve, though single readings scatter.
# Legend:
# [1] = qHTS for identification of novel therapeutic agents for treatment of microphthalmiaassociated transcription factor (MiT) renal cell carcinoma (RCC) (AID 1963991); conditions: CellTiter-Glo, 48 h, stronger effect = lower value
# How it was run: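 Viability of three TFE3-fusion renal carcinoma lines measured by CellTiter-Glo after 48 h treatment with each of 1912 compounds at 11 concentrations. Responses scaled between DMSO (100%) and empty wells (0%) before curve fitting.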
# [2] = qHTS profiling for inhibitors of Plasmodium falciparum proliferation (AID 504749); also: nearly all actives have a fitted effect of over 60% in size; also: potency is read from the fitted curve at half-maximal effect;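 as to activity, negative = inhibition: 0% = DMSO vehicle and full inhibition = artemisinin control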; conditions: P. falciparum in erythrocytes, SYBR Green DNA, 72 h
# How it was run: (§1)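 SYBR Green fluorescence (ex 485 nm, em 535 nm) reports parasite DNA after 72 h compound exposure of infected red cells at 0.3% parasitemia, 2.5% hematocrit; signal normalized to 0.29 uM artemisinin and vehicle wells.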
# [3] = tested on: 3D7; assay: as above; conditions: P. falciparum in erythrocytes, SYBR Green DNA, 72 h; series mostly up to 28.7 µM
# How it was run: as §1
# [4] = tested on: 7G8; assay: as above; conditions: P. falciparum in erythrocytes, SYBR Green DNA, 72 h; series mostly up to 28.7 µM
# How it was run: as §1
# [5] = tested on: AA1029; assay: as above; conditions: P. falciparum in erythrocytes, SYBR Green DNA, 72 h; series mostly up to 28.7 µM
# How it was run: as §1
# [6] = tested on: AS120; assay: as above; conditions: P. falciparum in erythrocytes, SYBR Green DNA, 72 h; series mostly up to 28.7 µM
# How it was run: as §1
# [7] = tested on: ATS189; assay: as above; conditions: P. falciparum in erythrocytes, SYBR Green DNA, 72 h; series mostly up to 28.7 µM
# How it was run: as §1
# [8] = tested on: ATS95; assay: as above; conditions: P. falciparum in erythrocytes, SYBR Green DNA, 72 h; series mostly up to 28.7 µM
# How it was run: as §1
# [9] = tested on: C2A; assay: as above; conditions: P. falciparum in erythrocytes, SYBR Green DNA, 72 h; series mostly up to 28.7 µM
# How it was run: as §1
# [10] = tested on: CP185; assay: as above; conditions: P. falciparum in erythrocytes, SYBR Green DNA, 72 h; series mostly up to 28.7 µM
# How it was run: as §1
# [11] = tested on: CP191; assay: as above; conditions: P. falciparum in erythrocytes, SYBR Green DNA, 72 h; series mostly up to 28.7 µM
# How it was run: as §1
# [12] = tested on: CP192; assay: as above; conditions: P. falciparum in erythrocytes, SYBR Green DNA, 72 h; series mostly up to 28.7 µM
# How it was run: as §1
# [13] = tested on: CP194; assay: as above; conditions: P. falciparum in erythrocytes, SYBR Green DNA, 72 h; series mostly up to 28.7 µM
# How it was run: as §1
# [14] = tested on: CP201; assay: as above; conditions: P. falciparum in erythrocytes, SYBR Green DNA, 72 h; series mostly up to 28.7 µM
# How it was run: as §1
# [15] = tested on: CP203; assay: as above; conditions: P. falciparum in erythrocytes, SYBR Green DNA, 72 h; series mostly up to 28.7 µM
# How it was run: as §1
# [16] = tested on: CP211; assay: as above; conditions: P. falciparum in erythrocytes, SYBR Green DNA, 72 h; series mostly up to 28.7 µM
# How it was run: as §1
# [17] = qHTS drug screen for cell cycle checkpoint inhibitors in PARPi-resistant BRCA-mutant ovarian cancer cell lines. (AID 1963452; calls by dose curve); conditions: PEO1/OlaR viability, CellTiter-Glo luminescence, 96 h, stronger effect = lower value
# How it was run: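 PEO1, PEO4 and PEO1/OlaR ovarian cancer cells, 600 per well, exposed 96 h at 37C to a dilution series. Viability read by CellTiter-Glo luminescence, normalized to DMSO and empty wells; activity summarized as Z-AUC.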
# [18] = TFE3-RCC UOK109 viability, measured here: UOK109 Z-AUC
# [19] = TFE3-RCC viability, measured here: UOK124 Z-AUC
# [20] = TFE3-RCC viability, measured here: UOK145 Z-AUC
# [21] = at 28.7 µM (top of the series), parasite line A
# [22] = at 28.7 µM (top of the series), parasite line B
# [23] = measured here: PEO1 parental Z-AUC
smiles,measurement,setting,value
CN(CCOc1ccc(NS(C)(=O)=O)cc1)CCc1ccc(NS(C)(=O)=O)cc1,z-score,[1]; [18],0.684
same,z-score,[1]; [19],0.913
same,z-score,[1]; [20],0.774
same,"activity, negative = inhibition",[2]; [21],1.37% (inactive)
same,"activity, negative = inhibition",[2]; [22],5.56% (inactive)
same,Potency,[3],inactive
same,Potency,[4],inactive
same,Potency,[5],inactive
same,Potency,[6],inactive
same,Potency,[7],inactive
same,Potency,[8],inactive
same,Potency,[9],inactive
same,Potency,[10],inactive
same,Potency,[11],inactive
same,Potency,[12],inactive
same,Potency,[13],inactive
same,Potency,[14],inactive
same,Potency,[15],inactive
same,Potency,[16],inactive
O=C(Nc1ccc([N+](=O)[O-])cc1Cl)c1cc(Cl)ccc1O,Z-AUC,[17],-0.74 (inactive)
same,Z-AUC,[17]; [23],-1.01
same,Z-AUC,[17]; measured here: PEO4 Z-AUC,-1.03
same,Potency,[3],1.78 µM (active)
same,Potency,[4],0.891 µM (active)
same,Potency,[6],0.794 µM (active)
same,Potency,[9],inactive
same,Potency,[10],inactive
same,Potency,[11],0.891 µM (active)
same,Potency,[15],0.478 µM (active)
O=C(c1ccc(OCCN2CCCCC2)cc1)c1c(-c2ccc(O)cc2)sc2cc(O)ccc12,Z-AUC,[17],0.6 (inactive)
same,Z-AUC,[17]; [23],0.409
same,Z-AUC,[17]; measured here: PEO4 Z-AUC,0.0416
same,Potency,[2]; parasite line A,2.82 µM (active)
same,Potency,[2]; parasite line B,11.2 µM (active)
same,Potency,[3],2 µM (active)
same,Potency,[4],2.51 µM (active)
same,Potency,[5],11.2 µM (active)
same,Potency,[6],2.82 µM (active)
same,Potency,[9],10 µM (active)
same,Potency,[11],5.01 µM (active)
same,Potency,[14],9.53 µM (active)
same,Potency,[15],16.9 µM (active)
Clc1ccc(C(c2ccccc2Cl)C(Cl)Cl)cc1 (stereo unspecified),Z-AUC,[17],-0.334 (inactive)
same,Z-AUC,[17]; [23],0.14
same,Z-AUC,[17]; measured here: PEO4 Z-AUC,0.236
same,"activity, negative = inhibition",[2]; [21],-12.9% (inactive)
same,"activity, negative = inhibition",[2]; [22],-9.4% (inactive)
same,Potency,[5],inactive
same,Potency,[6],inactive
same,Potency,[7],inactive
same,Potency,[8],inactive
same,Potency,[9],inactive
same,Potency,[10],inactive
same,Potency,[12],inactive
CN(C)C(=N)N=C(N)N,z-score,[1]; [18],0.797
same,z-score,[1]; [19],1.58
same,z-score,[1]; [20],0.981
same,"activity, negative = inhibition","[2]; at 12.8 µM (top of the series), parasite line A",11.7% (inactive)
same,"activity, negative = inhibition","[2]; at 12.8 µM (top of the series), parasite line B",23.8% (inactive)
same,Potency,[3],inactive
same,Potency,[4],inactive
same,Potency,[5],inactive
same,Potency,[7],inactive
same,Potency,[8],inactive
same,Potency,[9],inactive
same,Potency,[10],inactive
same,Potency,[11],inactive
same,Potency,[14],inactive
CC(C)NCC(O)c1ccc(O)c(O)c1 (stereo unspecified),Z-AUC,[17],1.31 (inactive)
same,Z-AUC,[17]; [23],0.911
same,Z-AUC,[17]; measured here: PEO4 Z-AUC,0.816
same,"activity, negative = inhibition",[2]; [21],-3.62% (inactive)
same,"activity, negative = inhibition",[2]; [22],-0.405% (inactive)
same,Potency,[3],inactive
same,Potency,[5],inactive
same,Potency,[6],inactive
same,Potency,[7],inactive
same,Potency,[8],inactive
same,Potency,[9],inactive
same,Potency,[10],inactive
same,Potency,[11],inactive
same,Potency,[12],inactive
same,Potency,[13],inactive
same,Potency,[14],inactive
same,Potency,[15],inactive
same,Potency,[16],inactive
CN(Cc1cnc2nc(N)nc(N)c2n1)c1ccc(C(=O)N[C@@H](CCC(=O)O)C(=O)O)cc1,Z-AUC,[17],0.203 (inactive)
same,Z-AUC,[17]; [23],0.268
same,Z-AUC,[17]; measured here: PEO4 Z-AUC,0.255
same,Potency,[2]; parasite line A,0.112 µM (active)
same,Potency,[2]; parasite line B,0.141 µM (active)
same,Potency,[3],0.141 µM (active)
same,Potency,[4],0.126 µM (active)
same,Potency,[5],inactive
same,Potency,[6],0.141 µM (active)
same,Potency,[9],0.251 µM (active)
same,Potency,[12],inactive
same,Potency,[13],inactive
same,Potency,[14],inactive
same,Potency,[15],inactive
same,Potency,[16],inactive
CC#C[C@]1(O)CC[C@H]2[C@@H]3CCC4=CC(=O)CCC4=C3[C@@H](c3ccc(N(C)C)cc3)C[C@@]21C,Z-AUC,[17],1.15 (inactive)
same,Z-AUC,[17]; [23],0.225
same,Z-AUC,[17]; measured here: PEO4 Z-AUC,0.142
same,Potency,[2]; parasite line A,8.91 µM (active)
same,Potency,[2]; parasite line B,8.91 µM (active)
same,Potency,[3],8.91 µM (active)
same,Potency,[4],2.82 µM (active)
same,Potency,[5],12.6 µM (active)
same,Potency,[6],7.08 µM (active)
same,Potency,[11],11.2 µM (active)
same,Potency,[13],16.9 µM (active)
same,Potency,[14],15.1 µM (active)
same,Potency,[15],19 µM (active)
same,Potency,[16],13.5 µM (active)
Cc1cn([C@H]2C[C@H](N=[N+]=[N-])[C@@H](CO)O2)c(=O)[nH]c1=O,"activity, negative = inhibition",[2]; [21],-7.84% (inactive)
same,"activity, negative = inhibition",[2]; [22],9.23% (inactive)
same,Potency,[3],inactive
same,Potency,[4],inactive
same,Potency,[5],inactive
same,Potency,[6],inactive
same,Potency,[7],inactive
same,Potency,[8],inactive
same,Potency,[9],inactive
same,Potency,[10],inactive
same,Potency,[11],inactive
same,Potency,[12],inactive
same,Potency,[13],inactive
same,Potency,[14],inactive
same,Potency,[15],inactive
same,Potency,[16],inactive
